Structures can show the parent of a compound that is named as a salt. ± gives the standard deviation of the averaged measurements.

What all share (test): growth (OD600 after 10 h); higher = more growth (less inhibition)
Experiment [1] relates to E. coli TESEC Alr+ wild-type control. The conditions noted are these: compound 0.1 mM; raw OD600 reference: median of DMSO wells 0.241, cell-free background 0.041. The method, then:
(§1)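 TESEC Mtb Alr E. coli, or the Alr+ wild-type control, in 384-well plates with Prestwick library compounds at 0.1 mM and 1% DMSO, across arabinose induction levels of 1E3 to 1E7 nM. Growth is read as OD600 after 10 h at 37 °C in triplicate biological replicates.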

The subject of experiment [2] is E. coli TESEC Mtb Alr. The conditions noted are these: compound 0.1 mM. The method, then:
as §1

In the next experiment the test system is E. coli TESEC Mtb Asd. The conditions noted are these: compound 0.1 mM. The procedure: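 TESEC E. coli strains in which the native enzyme is deleted and replaced by arabinose-inducible Mtb Asd, DapB, CysH or TrpD, each grown in its selective medium. Strains were screened against the Prestwick library at 0.1 mM and 1% DMSO in 384-well format at low and high arabinose induction. Growth is read as OD600 after 10 h in triplicate.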

Experiment [3] deals with E. coli TESEC Alr+ wild-type control. Particulars: compound 0.1 mM; raw OD600 reference: median of DMSO wells 0.49, cell-free background 0.052. The method, then:
(§2)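 TESEC Mtb Alr E. coli (ΔaraC ΔtolC ΔentC Δalr ΔdadX, arabinose-inducible Mtb Alr) or the Alr+ wild-type control strain, grown in defined M9-fructose medium without D-alanine in 96-well plates with Prestwick library compounds at 0.1 mM and 1% DMSO. Low Alr induction is 0.1 µM arabinose and high induction is 10 mM arabinose.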

Experiment [4] relates to E. coli TESEC Mtb Alr. The conditions noted are these: compound 0.1 mM. The procedure:
as §2
The source holds these as a separate data set.

Setting [5] is: arabinose 1000 nM, raw OD600 reference: median of DMSO wells 0.294, cell-free background 0.041.
Where [6] appears, read: arabinose 10000 nM, raw OD600 reference: median of DMSO wells 0.264, cell-free background 0.041.
Setting [7] is: arabinose 100000 nM, raw OD600 reference: median of DMSO wells 0.201, cell-free background 0.041.
Where [8] appears, read: arabinose 1000000 nM, raw OD600 reference: median of DMSO wells 0.193, cell-free background 0.041.
The mark [9] stands for this setting: arabinose 10000000 nM, raw OD600 reference: median of DMSO wells 0.146, cell-free background 0.041.
Setting [10] is: arabinose induction (level): High, raw OD600 reference: median of DMSO wells 0.331, cell-free background 0.041.
[11] abbreviates: arabinose induction (level): Low, raw OD600 reference: median of DMSO wells 0.417, cell-free background 0.041.
[12] abbreviates: arabinose 100 nM, raw OD600 reference: median of DMSO wells 0.413, cell-free background 0.052.
Where [13] appears, read: arabinose 10000000 nM, raw OD600 reference: median of DMSO wells […], cell-free background 0.052.

As to `O=C1C(O)=C(O)C(=O)C(O)=C1O` [Tetrahydroxy-1,4-quinone hydrate], the growth worked out at 0.231 ± 0.0052 in experiment [1]; 0.29 ± 0.02 in the experiment with E. coli TESEC Mtb Alr [2] (setting [5]); 0.275 ± 0.0064 with E. coli TESEC Mtb Alr [2] (setting [6]); 0.19 ± 0.018 in the experiment on E. coli TESEC Mtb Alr [2] (setting [7]); 0.1568 ± 0.0015 in the experiment with E. coli TESEC Mtb Alr [2] (setting [8]); 0.142 ± 0.0053 in the experiment with E. coli TESEC Mtb Alr [2] (setting [9]). Further, the growth with E. coli TESEC Mtb Asd (setting [10]) was 0.349 ± 0.089; with E. coli TESEC Mtb Asd (setting [11]), 0.427 ± 0.082; in experiment [3], 0.5 ± 0.021; in the experiment on E. coli TESEC Mtb Alr [4] (setting [12]) it was 0.399 ± 0.012; in the experiment on E. coli TESEC Mtb Alr [4] (setting [13]), 0.333 ± 0.0084.

On to `C[C@H](Cc1cc2c(c(C(N)=O)c1)N(CCCO)CC2)NCCOc1ccccc1OCC(F)(F)F` [Silodosin], for which the growth turned out to be 0.1773 ± 0.001 in experiment [1]; 0.251 ± 0.0074 in the experiment on E. coli TESEC Mtb Alr [2] (setting [5]); 0.273 ± 0.0053 with E. coli TESEC Mtb Alr [2] (setting [6]); 0.171 ± 0.019 with E. coli TESEC Mtb Alr [2] (setting [7]); 0.158 ± 0.015 in the experiment on E. coli TESEC Mtb Alr [2] (setting [8]); 0.14 ± 0.0083 in the experiment with E. coli TESEC Mtb Alr [2] (setting [9]). Further, the growth in the experiment with E. coli TESEC Mtb Asd (setting [10]) worked out at 0.302 ± 0.092; with E. coli TESEC Mtb Asd (setting [11]), 0.474 ± 0.012; in experiment [3] it was 0.442 ± 0.056; with E. coli TESEC Mtb Alr [4] (setting [12]), 0.407 ± 0.011; in the experiment with E. coli TESEC Mtb Alr [4] (setting [13]), 0.329 ± 0.018.

With `CCC(NC(C)C)C(O)c1ccc(O)c(O)c1` (centres undefined) [Isoetharine mesylate salt], the growth in experiment [1] is 0.196 ± 0.0071; in the experiment on E. coli TESEC Mtb Alr [2] (setting [5]), 0.303 ± 0.012; in the experiment with E. coli TESEC Mtb Alr [2] (setting [6]) it was 0.277 ± 0.005; with E. coli TESEC Mtb Alr [2] (setting [7]), 0.188 ± 0.018; in the experiment on E. coli TESEC Mtb Alr [2] (setting [8]), 0.18 ± 0.0035; in the experiment on E. coli TESEC Mtb Alr [2] (setting [9]), 0.155 ± 0.0024. For the same compound, the growth worked out at 0.309 ± 0.11 in the experiment on E. coli TESEC Mtb Asd (setting [10]); 0.37 ± 0.062 in the experiment on E. coli TESEC Mtb Asd (setting [11]); 0.64 ± 0.039 in experiment [3]; 0.401 ± 0.032 with E. coli TESEC Mtb Alr [4] (setting [12]); 0.344 ± 0.019 in the experiment on E. coli TESEC Mtb Alr [4] (setting [13]).

As for `O=C1CCc2cc(OCCCCc3nnnn3C3CCCCC3)ccc2N1` [Cilostazol], the growth was 0.148 ± 0.028 in experiment [1]; 0.194 ± 0.027 in the experiment with E. coli TESEC Mtb Alr [2] (setting [5]); 0.1826 ± 0.00091 in the experiment with E. coli TESEC Mtb Alr [2] (setting [6]); 0.125 ± 0.0036 in the experiment on E. coli TESEC Mtb Alr [2] (setting [7]); 0.0688 ± 0.0017 in the experiment with E. coli TESEC Mtb Alr [2] (setting [8]); 0.123 ± 0.0057 with E. coli TESEC Mtb Alr [2] (setting [9]). Also, the growth worked out at 0.225 ± 0.051 in the experiment with E. coli TESEC Mtb Asd (setting [10]); 0.285 ± 0.033 in the experiment on E. coli TESEC Mtb Asd (setting [11]); 0.461 ± 0.015 in experiment [3]; 0.411 ± 0.0062 in the experiment with E. coli TESEC Mtb Alr [4] (setting [12]); 0.145 ± 0.015 in the experiment with E. coli TESEC Mtb Alr [4] (setting [13]).

As for `O=P(O)(O)C(O)(Cc1cccnc1)P(=O)(O)O` [Risedronic acid monohydrate], the growth in experiment [1] was determined as 0.247 ± 0.0087; in the experiment on E. coli TESEC Mtb Alr [2] (setting [5]), 0.2984 ± 0.0028; with E. coli TESEC Mtb Alr [2] (setting [6]), 0.265 ± 0.0074; with E. coli TESEC Mtb Alr [2] (setting [7]), 0.191 ± 0.0063; in the experiment on E. coli TESEC Mtb Alr [2] (setting [8]), 0.196 ± 0.0097; with E. coli TESEC Mtb Alr [2] (setting [9]) it was 0.156 ± 0.0062. The growth in the experiment on E. coli TESEC Mtb Asd (setting [10]) came to 0.278 ± 0.053; with E. coli TESEC Mtb Asd (setting [11]), 0.376 ± 0.05; in experiment [3], 0.608 ± 0.083; with E. coli TESEC Mtb Alr [4] (setting [12]), 0.426 ± 0.015; with E. coli TESEC Mtb Alr [4] (setting [13]) it was 0.277 ± 0.011.

As to `CN1Cc2c(N)cccc2C(c2ccccc2)C1` (centres undefined) [Nomifensine maleate], the growth in experiment [1] is 0.225 ± 0.0061; in the experiment on E. coli TESEC Mtb Alr [2] (setting [5]), 0.273 ± 0.0089; in the experiment on E. coli TESEC Mtb Alr [2] (setting [6]), 0.249 ± 0.0043; in the experiment with E. coli TESEC Mtb Alr [2] (setting [7]) it was 0.19 ± 0.036; with E. coli TESEC Mtb Alr [2] (setting [8]), 0.1674 ± 0.0015; with E. coli TESEC Mtb Alr [2] (setting [9]) it was 0.141 ± 0.0063. The growth in the experiment with E. coli TESEC Mtb Asd (setting [10]) came out at 0.243 ± 0.026; with E. coli TESEC Mtb Asd (setting [11]) it was 0.357 ± 0.038; in experiment [3] it was 0.498 ± 0.078; in the experiment on E. coli TESEC Mtb Alr [4] (setting [12]), 0.4122 ± 0.0024; in the experiment on E. coli TESEC Mtb Alr [4] (setting [13]) it was 0.348 ± 0.019.

As for `CCCCC1=NC2(CCCC2)C(=O)N1Cc1ccc(-c2ccccc2-c2nnn[nH]2)cc1` [Irbesartan], the growth in experiment [1] stood at 0.152 ± 0.0053; in the experiment with E. coli TESEC Mtb Alr [2] (setting [5]), 0.227 ± 0.0037; in the experiment on E. coli TESEC Mtb Alr [2] (setting [6]) it was 0.21 ± 0.011; in the experiment with E. coli TESEC Mtb Alr [2] (setting [7]), 0.121 ± 0.0023; with E. coli TESEC Mtb Alr [2] (setting [8]), 0.0979 ± 0.0024; in the experiment with E. coli TESEC Mtb Alr [2] (setting [9]) it was 0.13 ± 0.0027. The growth was 0.198 ± 0.03 in the experiment with E. coli TESEC Mtb Asd (setting [10]); 0.21 ± 0.029 in the experiment on E. coli TESEC Mtb Asd (setting [11]); 0.528 ± 0.12 in experiment [3]; 0.346 ± 0.012 in the experiment on E. coli TESEC Mtb Alr [4] (setting [12]); 0.167 ± 0.014 in the experiment with E. coli TESEC Mtb Alr [4] (setting [13]).

For the compound `Clc1ccc(COC(Cn2ccnc2)c2ccc(Cl)cc2Cl)c(Cl)c1` (centres undefined) [Miconazole], the growth in experiment [1] was found to be 0.0977 ± 0.098; in the experiment with E. coli TESEC Mtb Alr [2] (setting [5]), 0.201 ± 0.11; with E. coli TESEC Mtb Alr [2] (setting [6]) it was 0.03953 ± 0.00021; in the experiment with E. coli TESEC Mtb Alr [2] (setting [7]), 0.0741 ± 0.0079; with E. coli TESEC Mtb Alr [2] (setting [8]), 0.03923 ± 0.00025; in the experiment with E. coli TESEC Mtb Alr [2] (setting [9]), 0.141 ± 0.061. In addition, the growth with E. coli TESEC Mtb Asd (setting [10]) stood at 0.0471 ± 0.00055; with E. coli TESEC Mtb Asd (setting [11]), 0.0481 ± 0.0013; in experiment [3] it was 0.137 ± 0.03; in the experiment on E. coli TESEC Mtb Alr [4] (setting [12]), 0.051 ± 0.0039; in the experiment with E. coli TESEC Mtb Alr [4] (setting [13]) it was 0.083 ± 0.0044.

Turning to `CC(=C(CCO)SSCC1CCCO1)N(C=O)Cc1cnc(C)nc1N` (stereo in doubt) [Fursultiamine Hydrochloride], the growth in experiment [1] was 0.245 ± 0.0085; in the experiment with E. coli TESEC Mtb Alr [2] (setting [5]), 0.313 ± 0.0078; in the experiment on E. coli TESEC Mtb Alr [2] (setting [6]), 0.282 ± 0.0063; in the experiment on E. coli TESEC Mtb Alr [2] (setting [7]), 0.208 ± 0.023; with E. coli TESEC Mtb Alr [2] (setting [8]), 0.22 ± 0.0094; in the experiment with E. coli TESEC Mtb Alr [2] (setting [9]), 0.132 ± 0.0026. The growth with E. coli TESEC Mtb Asd (setting [10]) came to 0.215 ± 0.0087; in the experiment on E. coli TESEC Mtb Asd (setting [11]), 0.275 ± 0.052; in experiment [3], 0.583 ± 0.044; in the experiment on E. coli TESEC Mtb Alr [4] (setting [12]), 0.399 ± 0.013; with E. coli TESEC Mtb Alr [4] (setting [13]), 0.323 ± 0.019.
